HepG2 tox: qHTS for Inhibitors of TGF-b: Cytotox Counterscreen; HepG2 CAGA-GFP viability, ATP luminescence, 18 h; Potency, µM (series often up to 46.1 µM), for the others: top-dose activity change, negative = cytotoxicity, hits mostly cytotoxic; 410,000 tested, 0.76% active
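HepG2 CAGA-GFP cells (1000/well, DMEM with 1% FBS) received compound, then TGF-beta at 500 pg/mL final, and were incubated 18 hours at 37 degrees C. Viability was read by CellTiter-Glo luminescence. Media-only wells were set as complete cell-killing and DMSO as no toxicity.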
DT40 TDP1 no CPT: qHTS for Inhibitors of human tyrosyl-DNA phosphodiesterase 1 (TDP1): qHTS in cells in absence of CPT. AID 686978, 2013. 420,000 tested, 15% active. DT40 Tdp1-/- hTDP1 cells, no CPT, ATP luminescence, 48 h. Potency, µM (top dose mostly 46.2 µM), for the others: at the top dose activity change, negative = growth inhibition, actives largely listed as inhibitors; also: % is scaled to controls: 0 for no effect and ±100 for the full control effect; nearly all actives have a fitted effect of over 55% in size
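No-CPT arm: Tdp1-/-;hTDP1 DT40 cells (400/well) plus compounds, incubated ≥48 hr at 37 °C. Readout CellTiter-Glo luminescence.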
TGFb SMAD3 inh: qHTS for Inhibitors of TGF-b; HepG2 CAGA-GFP TGF-b/SMAD3 reporter, GFP fluorescence, 18 h; TGF-beta stimulated, 500 pg/mL final; Potency, µM (top dose mostly 46.1 µM), for the others: top-dose activity, negative = inhibition, usual class: inhibitors; 410,000 tested, 1.2% active; also: % is scaled to controls: 0 for no effect and ±100 for the full control effect; nearly all actives have a fitted effect of over 65% in size
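HEPG2 CAGA-GFP, 1000 cells/well; 2 h settle, 37 C; cpd via pin tool; TGF-b 500 pg/mL final; 18 h, 37 C; GFP imaging ex488/em500-530; %Activity normalised to -TGF-b and +DMSO controls; CRC fit, curve class.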
HT1080-NT tox: qHTS for induction of synthetic lethality in tumor cells producing 2HG: qHTS for the HT-1080-NT fibrosarcoma cell line. Potency, µM (doses to about 46.1 µM), without a hit: at the top dose activity, negative = less viability, most hits filed as cytotoxic. HT-1080-NT fibrosarcoma viability, CellTiter-Glo ATP luminescence, 48 h. 360,000 tested, 1.6% active;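 also: NT is the 2HG producing partner of a matched IDH1 knockdown line; 0% = DMSO-treated cells and -100% = media-only wells without cells; nearly all actives have a fitted effect of over 55% in size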
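Toxicity toward the 2HG-producing NT line was scored as %Activity, normalised to DMSO and no-cell wells, from CellTiter-Glo luminescence after 48 hours' treatment.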
DT40 TDP1 CPT: qHTS for Inhibitors of human tyrosyl-DNA phosphodiesterase 1 (TDP1): qHTS in cells in presence of CPT | chicken DT40 Tdp1-/-;hTDP1 cells + 20 nM CPT, ATP luminescence, 48 h | Potency, µM (titrated, usually from 46.2 µM), without a hit: top-dose activity change, negative = growth inhibition, usual class: inhibitors | 420,000 tested, 12% active | AID 686979, 2013; also: % is scaled to controls: 0 for no effect and ±100 for the full control effect; nearly all actives have a fitted effect of over 55% in size
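Chicken DT40 Tdp1-/- cells stably complemented with human TDP1 were seeded at 400 cells/well in medium containing 20 nM camptothecin, exposed to pin-transferred compounds, and grown at 37 °C for at least 48 hr. Viability was read as ATP luminescence.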
HT1080 IDH1KD tx: qHTS for induction of synthetic lethality in tumor cells producing 2HG: qHTS for the HT-1080-IDH1KD cell line. Potency, µM (top dose mostly 46.1 µM), without a hit: at the highest dose activity, negative = toxicity, usual class: cytotoxic. 360,000 tested, 2% active. HT-1080 IDH1 knockdown viability, ATP luminescence, 48 h;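 also: 0% = DMSO wells and -100% = cell-free medium wells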
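In this qHTS, HT-1080 cells depleted of IDH1 are exposed for 48 h at 37 °C to compound titrations. Toxicity is scored from CellTiter-Glo luminescence, with DMSO as full viability and medium alone as none.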
* = called active by the depositor; ? = inconclusive; · = no result shown; ! = a repeat was not active. Hits are enriched below; roughly 17% of the tested compounds scored in any of these assays. Calls follow the shape of the dose curve; as a rule, active = well fitted curve in the direction sought with a large enough effect; inconclusive = small, poorly fitted or top-dose-only effect, or another doubt; inactive = no such curve, though single readings can be large; an effect the other way counts as inactive or inconclusive. Potency is read from the fitted curve at half-maximal effect.

SMILES	HepG2 tox	DT40 TDP1 no CPT	TGFb SMAD3 inh	HT1080-NT tox	DT40 TDP1 CPT	HT1080 IDH1KD tx
COc1ccc2[nH]c3c(c2c1)CCN1C(=O)C(CC(=O)NCCN2CCOCC2)C[C@H](C(=O)N(C(C)C)C(C)C)[C@@]31C (some centres not stated)	-30.2%	-19.9%	?	-0.2%	?	-0.7%
O=C(NC(=S)Nc1ccc(Oc2ccc(Cl)cc2)cc1)c1ccccc1	-25.3%	20.6µM*	-18.4%	-9.8%	?	?
OCCCNc1ncnc2c1[nH]c1ccccc12	-9.0%	-16.4%	1.6%	-1.7%	-10.4%	-2.9%
CCc1nc2c(OCc3ccc(Cl)cc3)cccn2c1N(C)C(=O)c1cccs1	-5.2%	?	-19.2%	?	?	?
O=C(Nc1nc2ccccc2[nH]1)c1cccc(Cl)c1	-16.9%	?	-1.3%	-3.7%	?	-7.2%
CC(C)C[C@@H](CN(C)N=O)N(C[C@H](Cc1ccccc1)N(CCc1ccccc1)N=O)N=O	-18.5%	18.4µM*	-0.6%	0.7%	?	1.7%
COc1ccc2nc(NC(=O)c3ccccc3F)sc2c1	-22.1%	?	5.2%	-10.5%	-24.2%	-13.4%
COc1ccc(F)cc1CN1CCN(c2ncnc3scc(-c4ccccc4)c23)CC1	-27.9%	16.4µM*	0.0%	-23.4%	14.6µM*	?
N#CC(c1ccccc1)c1ccc2c(C(F)(F)F)cc(C(F)(F)F)nc2n1 (configuration not stated)	-36.4%	18.4µM*	?	-14.3%	13µM*	-4.2%
CCc1ccccc1NC(=O)N1CCN(Cc2nc3ccc(C)cc3o2)CC1	-12.4%	-13.1%	?	·	-3.8%	·
Cc1ccc2nc(/C(C#N)=C/c3cccc(Br)c3)[nH]c2c1	-46.3%	16.4µM*	?	·	14.6µM*	·
COc1ccc(NC(=O)c2ccccc2OCC(=O)Nc2ccc(Br)cc2)cc1	2.4%	?	-8.2%	·	?	·
CC(C)c1cc(C(=O)N/N=C/c2c[nH]c3ccccc23)n[nH]1	-13.1%	?	5.1%	0.0%	?	-1.2%
O=C(CCc1nc2sc3c(c2c(=O)[nH]1)CCCC3)Nc1cccc(Cl)c1	-0.2%	20.6µM*	-0.4%	-48.1%	?	-15.6%
O=C(c1cc([N+](=O)[O-])ccc1Cl)N1CCN(Cc2ccccc2)CC1	14.1µM*	-9.0%	-4.8%	1.3%	-10.0%	-3.8%
COC(=O)c1cc(NC(=O)Nc2ccccc2OC)cc(C(=O)OC)c1	-24.0%	-29.7%	-12.7%	-0.6%	?	0.5%
Cc1[nH]nc(-c2ccc(O)c(C)c2O)c1-c1cnn(-c2ccccc2)c1	-10.2%	-20.6%	7.08µM*	2.8%	-12.8%	4.5%
O=S(=O)(Cc1cccc(C(F)(F)F)c1)c1ncn[nH]1	-3.6%	-12.1%	3.7%	5.6%	-9.5%	10.7%
O=C(CCC(=O)c1ccc(Cl)cc1)OCn1nnc2ccccc2c1=O	-15.9%	1.7%	-6.7%	-0.5%	-17.0%	-2.1%
Cc1ccc(-n2ncc3c2CCCC3NC(=O)c2ccoc2)cc1C (configuration not stated)	-8.1%	?	0.0%	-9.1%	?	-2.9%
Brc1ccc2c(c1)OCCOCCOCCOCCOCCOCCO2	-27.5%	?	-21.1%	1.2%	?	-1.6%
COc1cc(NC(=O)CC2C(=O)N(c3cccc(C)c3)C(=O)N2Cc2ccco2)cc(OC)c1 (configuration not stated)	-20.6%	23.1µM*	-6.0%	·	?	·
CCc1nn2c(=O)cc(COC(=O)c3ccccc3NC(=O)COc3ccccc3C)nc2s1	-0.5%	5.17µM*	0.1%	·	4.11µM*	·
CC1CCC(N2CCN(c3ccc([N+](=O)[O-])cc3)CC2)CC1 (configuration not stated)	-8.9%	?	0.0%	-2.7%	?	-12.2%
O=C1C(=C(I)I)c2ccccc2-c2ccccc21	11.2µM*	4.61µM*	6.31µM*	?	2.59µM*	5.17µM*
SMILES	HepG2 tox	DT40 TDP1 no CPT	TGFb SMAD3 inh	HT1080-NT tox	DT40 TDP1 CPT	HT1080 IDH1KD tx
CC1C/C(=C/c2ccncc2)C(=O)/C(=C/c2ccncc2)C1 (configuration not stated)	5.62µM*	0.581µM*	5.62µM*	?	0.651µM*	3.66µM*
CN(C(=O)C1CCC(CNS(=O)(=O)c2cccc3cccnc23)CC1)C1CCCCC1 (configuration not stated)	-19.5%	14.6µM*	-4.7%	-12.9%	?	-20.2%
COc1ccc(N2CC(NC(=O)/C=C\c3ccc4c(c3)OCO4)CC2=O)cc1 (configuration not stated)	-6.6%	2.4%	-3.7%	·	-20.3%	·
COc1ccc(CCNC(=O)c2ccc(CS(=O)(=O)c3ccc(C)cc3)o2)cc1OC	-14.8%	14.6µM*!	?	4.3%	?	-8.8%
CCC(=O)Nc1ccc(NC(=S)NC(=O)/C=C/c2ccccc2)cc1	-21.1%	7.31µM*	2.5%	-22.9%	?	-13.1%
COc1ccccc1/C=N/NC(=O)C(=O)N1CCN(c2ccccc2OC)CC1	3.9%	-3.3%	-3.2%	12.7%	-25.5%	9.9%
O=C(C[C@H]1C(=O)N(c2ccccc2)C[C@@H]1Cc1ccccc1)Nc1ccc(Br)cc1	-37.8%	9.2µM*	-4.8%	-2.0%	13µM*	-16.9%
COc1cc(CNCCSc2nnnn2C)ccc1OCc1ccccc1	-4.3%	?	15.0%	·	?	·
CCN(CC(=O)Nc1ccccc1C(F)(F)F)C(=O)c1ccccc1OCc1ccc(F)cc1	-5.7%	20.6µM*	-26.6%	0.5%	16.4µM*	-0.6%
COc1ccc(OCc2ccc(-c3nc(C#N)c(N4CCN(C)CC4)o3)o2)cc1	-25.5%	14.6µM*	-14.0%	·	?	·
CC(C)=CCOc1c2ccoc2cc2oc(=O)ccc12	-6.8%	-13.6%	10.4%	-0.6%	-0.5%	2.8%
CCOc1ccccc1CNC(=O)CCn1c(=O)c2cccn2c2ccc(F)cc21	-8.1%	16.4µM*	-13.0%	·	?	·
Cc1ccc(NNC(=O)Nc2ccc(Cl)cc2)nn1	3.4%	?	-10.9%	-0.5%	20.6µM*	8.3%
CCOc1cccc(C2c3c(oc4ccc(F)cc4c3=O)C(=O)N2c2cc(C)ccn2)c1 (configuration not stated)	-1.1%	23.1µM*	4.1%	·	16.4µM*	·
